Source: PubChem BioAssay (Tox21)
Records with an inconclusive call do not appear. Calls of active or inactive are those of the source. Unless noted, calls follow the shape of the dose curve; as a rule, active = well fitted curve in the direction sought with a large enough effect in the repeat runs; inconclusive = weak or mixed curves; inactive = no such curve, though single readings can be large; an effect the other way counts as inactive or inconclusive.

Columns and labels:
[1] = qHTS assay to identify aromatase inhibitors - cell viability counter screen (AID 743084);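 also: cells stimulated with testosterone during compound exposure; nearly all actives have a fitted effect of over 55% in size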
[2] = target: Aryl hydrocarbon receptor (Homo sapiens) (UniProt P35869); assay: qHTS assay to identify small molecule that activate the aryl hydrocarbon receptor (AhR) signaling pathway (AID 743085);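 also: HG2L7.5c1 human HepG2 liver cells with stably integrated DRE-driven firefly reporter; series mostly up to about 70 µM; nearly all actives have a fitted effect of over 15% in size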
In short: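 HepG2 cells (HG2L7.5c1) stably carrying a firefly luciferase reporter driven by 20 dioxin responsive elements were exposed to compound for 24 h at 37C after a 5 h settling period; luminescence rise (ONE-Glo) indicated activation.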

[3] = qHTS assay to identify small molecule that activate the aryl hydrocarbon receptor (AhR) signaling pathway - cell viability counter screen (AID 743086);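 also: HepG2 liver cells carrying the AhR DRE luciferase reporter; series mostly up to about 70 µM; nearly all actives have a fitted effect of over 45% in size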
In short: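 Cytotoxicity counter screen: CellTiter-Fluor signal (30 min, 37 C) in 4000 HepG2 cells/well carrying the DRE-luciferase reporter, following 24 h compound exposure at 37 C.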

[4] = target: Peroxisome proliferator-activated receptor gamma (Homo sapiens) (UniProt P37231); assay: qHTS assay to identify small molecule agonists of the peroxisome proliferator-activated receptor gamma (PPARg) signaling pathway (AID 743094; active = well fitted activation curve with a large enough effect in the signal ratio in the repeat runs, not every such curve was filed as active; the % refers to the signal ratio)
In short: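 HEK293H PPARg-bla cells, 5 h settle at 37C/5% CO2; compound (DMSO) 17 h, 37C; B/G FRET substrate 1 h RT; fluorescence intensity read-out. qHTS format.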

[5] = target: Peroxisome proliferator-activated receptor gamma (Homo sapiens) (UniProt P37231); assay: qHTS assay to identify small molecule antagonists of the peroxisome proliferator-activated receptor gamma (PPARg) signaling pathway (AID 743191; calls by dose curve; also: series mostly up to about 63 µM; nearly all actives have a fitted effect of over 30% in size)
In short: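 Beta-lactamase reporter under UAS control in HEK293H PPARg-bla cells; compound treatment 17 h at 37C. Read-out: fluorescence intensity after 1 h room-temperature incubation with LiveBLAzer B/G FRET substrate.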

[6] = qHTS assay for small molecule agonists of the antioxidant response element (ARE) signaling pathway (AID 743202; active = well fitted activation curve with a large enough effect in the signal ratio in the repeat runs, not every such curve was filed as active; the % refers to the signal ratio)
In short: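 Beta-lactamase reporter activity, read as fluorescence intensity, reflects ARE/Nrf2 pathway induction in HepG2 cells after 16 h compound exposure at 37 C; substrate loading was 2 h at room temperature.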

[7] = qHTS assay for small molecule agonists of the antioxidant response element (ARE) signaling pathway - cell viability counter screen (AID 743203; calls by dose curve; also: nearly all actives have a fitted effect of over 55% in size)
In short: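 Luminescence read-out (CellTiter-Glo, 30 min at room temperature) measured cell viability in the same wells as the ARE beta-lactamase reporter. HepG2 ARE-bla cells were treated with compounds for 16 hrs at 37C/5% CO2.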

[8] = qHTS assay for small molecule activators of the heat shock response signaling pathway - cell viability counter screen (AID 743209); also: nearly all actives have a fitted effect of over 50% in size
In short: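 HSE-bla HeLa; 1500 cells/well; overnight 37 C, 5% CO2; compound 5 h 37 C; LiveBLAzer B/G substrate 2.5 h RT; CellTiter-Glo 30 min RT; luminescence.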

[9] = qHTS assay for small molecule activators of the heat shock response signaling pathway (AID 743210; active = well fitted activation curve with a large enough effect in the signal ratio in the repeat runs, with a control signal flat, not every such curve was filed as active; the % refers to the signal ratio;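 also: HeLa cells with beta-lactamase reporter driven by heat shock elements; series mostly up to about 63 µM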)
In short: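 Fluorescence from a cleaved B/G FRET substrate (2.5 h, room temp) reports HSE-driven beta-lactamase in HeLa cells treated 5 h at 37 C with DMSO-dissolved compounds.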

[10] = qHTS assay to identify small molecule antagonists of the peroxisome proliferator-activated receptor gamma (PPARg) signaling pathway - cell viability counter screen (AID 743194); also: nearly all actives have a fitted effect of over 55% in size
In short: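 Viability was measured as CellTiter-Glo luminescence in GeneBLAzer PPARg UAS-bla HEK293H cells. These cells had been exposed 17 h at 37 C to compounds together with rosiglitazone at 50 nM final, with the beta-lactamase readout taken in the same wells.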
% is scaled to controls: 0 for no effect and ±100 for the full control effect.

Sequence of Aryl hydrocarbon receptor (Homo sapiens) (P35869 whole entry, looked up): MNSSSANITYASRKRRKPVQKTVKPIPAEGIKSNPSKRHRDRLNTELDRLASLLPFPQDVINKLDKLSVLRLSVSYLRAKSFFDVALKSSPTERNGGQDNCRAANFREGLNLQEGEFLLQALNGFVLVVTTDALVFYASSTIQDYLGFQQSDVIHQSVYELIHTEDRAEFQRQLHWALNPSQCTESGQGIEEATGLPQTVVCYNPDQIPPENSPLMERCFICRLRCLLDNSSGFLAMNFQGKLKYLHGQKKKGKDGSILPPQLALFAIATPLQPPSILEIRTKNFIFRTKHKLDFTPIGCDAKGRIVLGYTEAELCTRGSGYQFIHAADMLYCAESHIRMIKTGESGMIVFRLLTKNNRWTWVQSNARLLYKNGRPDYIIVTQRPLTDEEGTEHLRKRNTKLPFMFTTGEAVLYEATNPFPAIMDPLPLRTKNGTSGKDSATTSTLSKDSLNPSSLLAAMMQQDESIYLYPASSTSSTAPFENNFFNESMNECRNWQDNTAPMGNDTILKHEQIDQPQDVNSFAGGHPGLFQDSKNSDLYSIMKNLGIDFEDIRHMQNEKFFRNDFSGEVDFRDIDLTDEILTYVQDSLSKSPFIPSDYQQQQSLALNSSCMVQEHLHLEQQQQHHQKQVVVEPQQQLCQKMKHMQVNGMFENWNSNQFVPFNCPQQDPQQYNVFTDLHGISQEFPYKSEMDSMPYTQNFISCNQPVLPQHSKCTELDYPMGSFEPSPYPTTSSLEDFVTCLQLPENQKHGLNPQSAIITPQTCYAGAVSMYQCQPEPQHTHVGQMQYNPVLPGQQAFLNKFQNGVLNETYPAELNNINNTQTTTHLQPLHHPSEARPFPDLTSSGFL
Sequence of Peroxisome proliferator-activated receptor gamma (Homo sapiens) (P37231 whole entry, looked up): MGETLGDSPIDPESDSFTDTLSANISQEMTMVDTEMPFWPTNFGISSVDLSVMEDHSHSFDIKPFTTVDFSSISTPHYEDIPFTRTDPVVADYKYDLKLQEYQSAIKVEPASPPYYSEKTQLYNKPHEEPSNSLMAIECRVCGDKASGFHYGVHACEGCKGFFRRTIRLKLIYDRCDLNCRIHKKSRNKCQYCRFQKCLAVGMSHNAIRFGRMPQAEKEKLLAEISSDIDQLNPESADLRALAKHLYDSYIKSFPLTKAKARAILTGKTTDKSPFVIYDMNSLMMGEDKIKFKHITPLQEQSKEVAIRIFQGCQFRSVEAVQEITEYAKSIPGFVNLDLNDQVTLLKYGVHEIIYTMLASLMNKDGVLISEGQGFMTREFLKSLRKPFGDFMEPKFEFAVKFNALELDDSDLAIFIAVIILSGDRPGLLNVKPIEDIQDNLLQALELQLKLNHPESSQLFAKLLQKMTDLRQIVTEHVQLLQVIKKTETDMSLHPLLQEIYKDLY

c1ccc(CC2=NCCN2)cc1
inactive: Potency [1] | Potency [2] | Potency [3] | outcome [4] | Potency [5] | Potency [6] | Potency [7] | outcome [8] | outcome [9]

C1CN(CCOCCN2CCOCC2)CCO1
inactive: Potency [1] | Potency [2] | Potency [3] | outcome [4] | Potency [5] | Potency [6] | Potency [7] | outcome [8] | outcome [9]

COc1ccccc1OCC(O)CN1CCN(CC(=O)Nc2c(C)cccc2C)CC1 (configuration not stated)
inactive: Potency [1] | Potency [2] | Potency [3] | outcome [4] | outcome [10] | Potency [7] | outcome [8]

C[C@](N)(Cc1ccc(O)cc1)C(=O)O
inactive: Potency [1] | Potency [2] | Potency [3] | outcome [4] | activity change, negative = cytotoxicity [10] 4.13% [at 5.95 µM] | viability change, negative = cytotoxic [7] -15% [at 8.36 µM] | activity change, negative = cytotoxicity [8] 1.38% [at 5.95 µM] | activation [9] 0.673% [at 5.95 µM]

CC(C)CCCC(C)N (configuration not stated)
inactive: Potency [1] | Potency [2] | Potency [3] | outcome [4] | outcome [10] | Potency [7] | outcome [8]

O=C(O)CCCl
inactive: Potency [1] | Potency [2] | Potency [3] | outcome [4] | outcome [10] | Potency [7] | outcome [8] | outcome [9]

N=C(N)c1ccc2cc(OC(=O)c3ccc(N=C(N)N)cc3)ccc2c1
inactive: Potency [1] | Potency [2] | Potency [3] | outcome [4] | outcome [10] | Potency [7] | outcome [8] | outcome [9]

O=C(O)CNC(=O)c1ccc([N+](=O)[O-])cc1
inactive: Potency [1] | Potency [2] | Potency [3] | outcome [4] | outcome [10] | Potency [6] | Potency [7] | outcome [8] | outcome [9]

COc1ccc2c(c1)c(CC(=O)OCC(=O)O)c(C)n2C(=O)c1ccc(Cl)cc1
inactive: Potency [1] | Potency [2] | Potency [3] | outcome [4] | outcome [10] | Potency [7] | outcome [8] | outcome [9]

CC(C)(C)c1nnc(NS(=O)(=O)c2ccccc2)s1
inactive: Potency [1] | Potency [2] | Potency [3] | outcome [4] | outcome [10] | Potency [7] | outcome [8]

CN(C)CCCNCCCN(C)C
inactive: Potency [1] | Potency [2] | Potency [3] | outcome [4] | Potency [5] | Potency [7] | outcome [8] | outcome [9]

OCCCC1CCCCC1
inactive: Potency [1] | Potency [2] | Potency [3] | outcome [4] | outcome [10] | Potency [6] | Potency [7] | outcome [8] | outcome [9]

C[N+](C)(C)CC(O)CC(=O)[O-] (configuration not stated)
inactive: Potency [1] | Potency [2] | Potency [3] | outcome [4] | outcome [10] | Potency [7] | outcome [8] | outcome [9]

CCCN1CCCC[C@H]1C(=O)Nc1c(C)cccc1C
inactive: Potency [1] | Potency [2] | Potency [3] | outcome [4] | outcome [10] | Potency [6] | Potency [7] | outcome [8] | outcome [9]

NS(=O)(=O)c1cc2c(cc1Cl)NC(C1CC3C=CC1C3)NS2(=O)=O (configuration not stated)
inactive: Potency [1] | Potency [2] | Potency [3] | outcome [4] | outcome [10] | Potency [6] | Potency [7] | outcome [8] | outcome [9]

CC[N+](C)(C)c1cccc(O)c1
inactive: Potency [1] | Potency [2] | Potency [3] | outcome [4] | Potency [5] | Potency [6] | Potency [7] | outcome [8] | outcome [9]

C=C(C)C(=O)OCCCCCCCC(C)C
inactive: Potency [1] | Potency [2] | Potency [3] | outcome [4] | outcome [10] | Potency [6] | Potency [7] | outcome [8]

CCOC(=O)c1ccc(C)cc1
inactive: Potency [1] | Potency [2] | Potency [3] | outcome [4] | outcome [10] | Potency [6] | Potency [7] | outcome [8] | outcome [9]

O=[N+]([O-])c1ccc(F)cc1F
inactive: Potency [1] | Potency [2] | Potency [3] | outcome [4] | outcome [10] | Potency [7] | outcome [8] | outcome [9]

CCSC(=O)N(CC(C)C)CC(C)C
inactive: Potency [1] | Potency [2] | Potency [3] | outcome [4] | outcome [10] | Potency [6] | Potency [7] | outcome [8]

CC(C)(O)C#CC(C)(C)O
inactive: Potency [1] | Potency [2] | Potency [3] | outcome [4] | outcome [10] | Potency [6] | Potency [7] | outcome [8] | outcome [9]

ClC(Cl)(Br)Br
inactive: Potency [1] | Potency [2] | Potency [3] | outcome [4] | outcome [10] | Potency [6] | Potency [7] | outcome [8] | outcome [9]

Cc1ccc(C#N)cc1
inactive: Potency [1] | Potency [2] | Potency [3] | outcome [4] | outcome [10] | Potency [7] | outcome [8] | outcome [9]

CCCCOCCOCCOCCCC
inactive: Potency [1] | Potency [2] | Potency [3] | outcome [4] | outcome [10] | Potency [7] | outcome [8] | outcome [9]

OC(CCN1CCCCC1)(c1ccccc1)C1CC2C=CC1C2 (configuration not stated)
inactive: Potency [1] | Potency [2] | Potency [3] | outcome [4] | outcome [10] | Potency [7] | outcome [8] | outcome [9]

CO/N=C(/C(=O)N[C@@H]1C(=O)N2C(C(=O)OCOC(=O)C(C)(C)C)=C(C)CS[C@H]12)c1csc(N)n1
inactive: Potency [1] | Potency [2] | Potency [3] | outcome [10] | Potency [6] | Potency [7] | outcome [8] | outcome [9]

Nc1c[n+](N2CCOCC2)no1
inactive: Potency [1] | Potency [2] | Potency [3] | outcome [10] | Potency [6] | Potency [7] | outcome [8] | outcome [9]

CN1CC(=O)NC1=N
inactive: Potency [1] | Potency [2] | Potency [3] | outcome [10] | Potency [6] | outcome [8] | outcome [9]

CS(=O)(=O)O
inactive: Potency [1] | Potency [2] | Potency [3] | outcome [10] | Potency [7] | outcome [8] | outcome [9]
